UCHL1 block – inhibitors of human UCHL1 deubiquitinase; actives 0.2% (n = 47,000); inhibition, % at 20 µM; purified UCHL1, Ub-rhodamine cleavage fluorescence; AID 1645859
USP7 block – blocks human USP7 ubiquitin-rhodamine cleavage | AID 1645854 | inhibition, % at 20 µM | actives 0.3% (n = 47,000) | purified USP7, Ub-rhodamine cleavage fluorescence | Q93009
Target sequence (Q93009 whole entry, looked up): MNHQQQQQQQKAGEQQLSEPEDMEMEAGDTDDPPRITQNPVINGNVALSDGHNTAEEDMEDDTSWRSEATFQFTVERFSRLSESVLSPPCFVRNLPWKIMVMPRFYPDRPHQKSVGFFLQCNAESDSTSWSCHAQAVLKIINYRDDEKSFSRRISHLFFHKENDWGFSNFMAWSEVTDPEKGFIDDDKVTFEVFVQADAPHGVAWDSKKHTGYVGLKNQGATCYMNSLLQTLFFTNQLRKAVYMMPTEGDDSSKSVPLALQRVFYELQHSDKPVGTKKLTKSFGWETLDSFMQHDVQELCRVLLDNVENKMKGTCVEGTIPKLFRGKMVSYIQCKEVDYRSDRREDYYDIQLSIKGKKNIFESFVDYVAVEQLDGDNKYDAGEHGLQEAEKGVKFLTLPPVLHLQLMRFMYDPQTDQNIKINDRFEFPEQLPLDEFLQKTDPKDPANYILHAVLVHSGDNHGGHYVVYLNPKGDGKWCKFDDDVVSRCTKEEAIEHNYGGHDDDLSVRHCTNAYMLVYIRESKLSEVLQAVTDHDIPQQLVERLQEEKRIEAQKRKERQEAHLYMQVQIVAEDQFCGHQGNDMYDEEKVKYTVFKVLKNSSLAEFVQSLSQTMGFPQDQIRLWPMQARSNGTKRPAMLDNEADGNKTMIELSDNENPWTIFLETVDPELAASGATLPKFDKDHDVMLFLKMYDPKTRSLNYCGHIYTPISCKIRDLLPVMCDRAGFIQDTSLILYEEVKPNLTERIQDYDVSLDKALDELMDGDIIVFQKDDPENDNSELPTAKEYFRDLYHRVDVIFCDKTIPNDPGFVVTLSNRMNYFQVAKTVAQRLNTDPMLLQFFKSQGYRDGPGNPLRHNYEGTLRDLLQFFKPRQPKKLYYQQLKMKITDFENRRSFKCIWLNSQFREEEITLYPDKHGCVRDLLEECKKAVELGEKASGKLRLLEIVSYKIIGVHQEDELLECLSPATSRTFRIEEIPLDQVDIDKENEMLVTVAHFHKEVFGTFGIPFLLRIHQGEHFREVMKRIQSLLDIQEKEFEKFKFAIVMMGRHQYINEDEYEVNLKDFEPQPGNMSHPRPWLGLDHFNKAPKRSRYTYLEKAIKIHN
USP8 inh – blocks human USP8 ubiquitin-rhodamine cleavage | P40818 | purified USP8, Ub-rhodamine cleavage fluorescence, 30 min | inhibition, % at 20 µM | actives 4.2% (n = 47,000)
USP10 block – blocks human USP10 ubiquitin-rhodamine cleavage; inhibition, % at 20 µM; Q14694; actives 1.1% (n = 47,000); purified USP10, Ub-rhodamine fluorescence, 60 min; AID 1645856
Active calls of the source: *. Rows were chosen to be rich in hits. Some 4.6% of all compounds tested hit in one or more screens of this group. Rule as the data show it: active = inhibition above about 30%; inactive = the rest.

SMILES	UCHL1 block	USP7 block	USP8 inh	USP10 block
O=C(NC(Cc1ccccc1)c1nc2ccccc2[nH]1)c1ccccc1-c1ccccc1 (configuration not stated)	0	1	54*	-3
COc1ccc(OC)c(NC(=O)CN2c3ccccc3S(=O)(=O)c3ccccc32)c1	2	5	2	1
COCCN1CCS(=O)(=O)c2c(Cl)c(F)nc(Oc3ccc(OC)cc3)c21	-2	-45	5	2
CN1[C@@H](CCC(=O)N2CCCC2)CNC(=O)[C@@H]2[C@H]1CCN2Cc1csnn1	2	3	1	1
CC1CCN(c2ncc3c(n2)CCC(C(=O)NC(C)c2ccccn2)C3)CC1 (configuration not stated)	-6	-7	-28	-8
COc1ccc(CCNC(=O)COC(=O)c2ccc(N3CCCC3=O)cc2)cc1	0	6	30*	5
Fc1ccc(-c2nc(-c3ccc(-n4cccn4)nc3)no2)cc1	1	7	26	8
Cc1nc(CNC(=O)c2ccc(-c3noc(C4CC4)n3)cc2)no1	0	0	-3	0
O=c1cc(-c2cncc(-c3cc4ccccc4o3)c2)nc(-c2ccccc2)[nH]1	-1	4	4	1
COc1ccc(/C(C#N)=C\c2ccc3c(c2)OCO3)cc1	7	11	30*	7
COc1ccc(-c2cc3nc([C@@H](C)NC(=O)c4ccc5c(c4)OCO5)nn3cn2)cc1	0	-34	32*	1
CCOc1cccc(C2c3c(oc4ccc(C)cc4c3=O)C(=O)N2CCN2CCOCC2)c1 (configuration not stated)	4	3	40*	-1
CC(=O)Nc1ccc2nc(N3CCC(C(=O)N4CCN(C)CC4)CC3)cc(C)c2c1	5	4	31*	0
O=C1CC(C(=O)Nc2ccc(Cl)cc2Cl)n2ncc(-c3ccccc3)c2N1 (configuration not stated)	0	6	-35	16
O=C(N[C@H]1C[C@@H]2C[C@H]1CN2C(=O)c1ccc2c(c1)OCO2)c1ccccc1	1	2	-94	2
CC(=O)c1c(O)c2ccccc2n(C2CCCCC2)c1=O	-13	-15	49*	-8
O=C(CNC(=O)c1ccc2nc(-n3cccc3)sc2c1)NCc1ccccc1Cl	0	9	46*	-6
O=C(c1ccc2c(c1)OCO2)[C@@H]1[C@H](C(=O)OC(c2ccccc2)c2ccccc2)N2c3ccccc3C=CC2[C@@]12C(=O)Nc1ccccc12 (some centres not stated)	-26	-24	19	-5
Cc1ccc(Nc2nc3c(S(=O)(=O)c4ccc(C)c(C)c4)nnn3c3ccccc23)cc1C	2	10	53*	12
Cc1ncc(-c2ccccn2)c(-c2ccc(CNC(=O)Cc3sc(C)nc3C)cc2)n1	2	5	36*	0
COc1cc(C2CCN(C(=O)c3ccc(Cl)cc3)CC2)on1	0	-4	1	0
Cc1cccc(CCN2C(=O)CCc3c(C)nc(C4CCCNC4)nc32)c1 (configuration not stated)	4	33*	-2	0
COc1ccc(N2CCN(C(=O)C3CCCN(S(=O)(=O)N4CCC5(CC4)OCCO5)C3)CC2)cc1 (configuration not stated)	0	-1	6	-2
CCc1cc2c3c([nH]c2cc1S(=O)(=O)NCCOC)CCCC3=O	1	-6	-77	2
COc1ccc(NC(=O)COc2cccnc2[N+](=O)[O-])cc1Cl	0	5	2	0
SMILES	UCHL1 block	USP7 block	USP8 inh	USP10 block
O=C(Nc1ccc(-c2noc(CCc3ccccc3)n2)cc1)c1ccccc1F	5	9	7	11
CN(C)c1ccc(NC(=O)COC(=O)C2(c3ccc(F)cc3)CCCC2)cc1	5	5	72*	2
c1ccc2c(c1)ccc1nnc(-c3ccc4c(c3)OCO4)n12	4	-25	-235	0
COc1ccc(C2Nc3ccccc3C(=O)N2c2ccc3c(c2)OCO3)cc1O (configuration not stated)	3	-2	57*	-1
O=C(CCCn1c(=O)c2ccccc2n(CC(=O)N2CCN(c3ccccc3)CC2)c1=O)NCc1ccco1	4	-3	36*	-1
COCCN(C(=O)c1ccc2c(c1)OCCO2)C(C(=O)NCc1ccc2c(c1)OCO2)c1ccc(C)cc1 (configuration not stated)	0	-1	5	0
CCOC(=O)C1CCCN(Cc2cc(=O)oc3cc(C)c(C(C)C)cc23)C1 (configuration not stated)	2	6	-5	4

Screening results deposited in PubChem by Buhrlage Lab, Dana-Farber Cancer Institute and Novartis Institutes for BioMedical Research (Cambridge, Mass).
